# In ChEMBL document CHEMBL4513216, “Probing the Open Global Health Chemical Diversity Library for Multistage-Active Starting Points for Next-Generation Antimalarials” (ACS Infect Dis, 2020):
# Out of some 69,000 compounds screened, about 8,600 (12%) showed an effect of 50% or more. Shown is part of a subset that was picked to be rich in strong results.
# Test system: Plasmodium berghei
# Experiment: Screen against P. berghei liver stage (PbLuc), transformed with Luciferase, at 10uM
# Assay type: functional, HepG2
# Settings: tested at 10 uM
row,SMILES,INHIBITION [%]
1,CC(C)NC(=O)[C@@H]1CC[C@@H]2[C@@H](CCN2Cc2cn(C)c3ccccc23)O1,65.1
2,CC(C)NC(=O)CC1COC2(CCN(Cc3cccs3)CC2)C1 (configuration not stated),29.9
3,CCc1ccc(C(=O)N2CC[C@](C)(O)C(C)(C)C2)[nH]1,-10.6
4,c1cc(-c2nc(CN3CCc4c(ncn4C4CC4)C3)cs2)cs1,22.6
5,CC(C(=O)N1CCN(c2ccccc2)CC1)n1cc(Br)cn1 (configuration not stated),-35.4
6,CSc1cccc(NC(=O)Nc2c(O)oc3ccccc3c2=O)c1,1.86
7,CN(Cc1nccn1C)C(CO)c1cccc(Br)c1 (configuration not stated),33.7
8,Cn1ncc2c(=O)[nH]c(CN(Cc3ccco3)C3CCCC3)nc21,54.3
9,O=C(c1nnn(-c2ccccc2)n1)N(CCO)CCO,-7.77
10,Cc1ccc(-c2nc(CN3CCCC3Cn3cc(C)cn3)no2)cc1 (configuration not stated),51.3
11,Cc1nccn1-c1nccnc1C1CCCN(C2CCCC2)C1 (configuration not stated),59.45
12,COc1ncccc1NC(=O)N(CC(C)C)C1CC1,-2.19
13,C[C@]1(O)CN(Cc2ncccc2F)CC[C@@H]1Oc1cccc(F)c1,50.1
14,CC(C)CNC(=O)c1ccc2nnc(C3CCN(S(C)(=O)=O)C3)n2c1 (configuration not stated),40.9
15,COc1ccc(C(C)NC(=O)N2CCNC(=O)CC2)cc1F (configuration not stated),74.8
16,Cc1cc(C)c2ncc(C#N)c(NC3CCN(CC(N)=O)CC3)c2c1,-5.705
17,CN(C(=O)CNc1ccc(C#N)cc1)C1CCN(c2ccccn2)CC1,11.2
18,CCn1ncc(Nc2[nH]cnc3nncc2-3)c1C,31.2
19,CC1CCN(CCNC(=O)c2sccc2C2CC2)CC1,81.5
20,CN(C)C(=O)Cn1c2c(ccc1=O)CC(NCc1ccoc1)CC2 (configuration not stated),8.31
21,Cc1cccc(-c2noc(CNC(C)Cn3cc(C)cn3)n2)c1 (configuration not stated),25.4
22,CCO[C@@H]1CCN(C(=O)c2cscn2)[C@@H]1Cc1cnn(C)c1,37.5

row,SMILES,INHIBITION [%]
1,COC(=O)c1ccc(N(C(=O)c2cc(Cl)ccn2)C(C)C)c(C)c1,19.4
2,CC(c1ccc(S(N)(=O)=O)cc1)N(C)C(=O)c1ccccc1I (configuration not stated),-43.5
3,COc1cccc(N2CC3(CCN(C(=O)NC(C)C)C3)CC2=O)c1 (configuration not stated),-11.2
4,Cn1cc(CN2C[C@@H]3CN(C(=O)c4cccn4C)CCO[C@@H]3C2)cn1,24.9
5,CCS(=O)(=O)N1C[C@@H](O)[C@H](N2CCc3ccccc3C2)C1,9.98
6,C1CN(CC2CC2)C(COCC2CC2)c2nnn(CC3CC3)c21 (configuration not stated),15.6
7,COc1ccc(-c2cc3nc(CCNC(=O)C4CC4)nn3cn2)cc1,8.915
8,CCN(Cc1ccc2c(c1)OCCO2)C(=O)c1ccc(C)[nH]c1=O,-4.43
9,Cc1ccc(C)c2c1NC(=O)C2CC(=O)O (configuration not stated),-95.1
10,Cc1nn(C)c(Cl)c1C1CCCN1C(=O)c1ccc(C(N)=O)cn1 (configuration not stated),84.3
11,CN(Cc1nc(-c2ccco2)no1)C1CCCN(c2cccnn2)C1 (configuration not stated),20.1
12,Cc1cccc(CN2CCCC2c2cncc(Nc3nncs3)n2)c1 (configuration not stated),46.2
13,COCCCN1CC2(CCN(C(=O)Cc3csc(C)n3)CC2)CC1=O,-44.8
14,O=C(Nc1cccnc1)C1CCCN(c2cc(-n3cccn3)ncn2)C1 (configuration not stated),50.2
15,CCN(CC)Cc1cnc2n1CCN(Cc1c(C)noc1C)CC2,27.5
16,COCCN1CC[C@]2(CN(Cc3ccccn3)C[C@H]2C)C1=O,-2.03
17,Cc1cc(C(=O)NC2CCc3c(ccc(=O)n3CC(C)C)C2)no1 (configuration not stated),2.7
18,COc1ccc2c(c1)C1(CCN(Cc3ccncc3)CC1)N(C)CC2,-9.67
19,O=C(c1cccnc1N1CCCCC1)N1CCCC(n2cccn2)C1 (configuration not stated),-11.9
20,CCNC(=O)O[C@H]1COCCN(c2nc3ccccc3s2)C1,-3.58
21,CCN1C(=O)CCCC12CCCN(C(=O)c1ccoc1C)C2 (configuration not stated),32.1
22,COCCNc1ncc(-c2cccc(OC)c2)c(-c2nccn2C)n1,3.48

row,SMILES,INHIBITION [%]
1,CCc1nc(C)sc1CN1CC[C@](C)(O)[C@H](C)C1,48.5
2,COc1cccc(CN2CCCCC2CN2CCOCC2)c1F (configuration not stated),60.4
3,COCCNC(=O)c1ccc2ccc(N(C)CC3CC3)n2c1,26
4,Cc1nc(Nc2nnc(C)s2)cc(C2CCCN2C(C)C)n1 (configuration not stated),-15.3
5,Cn1cc(C[C@H]2[C@H](N3CCOCC3)CCN2C(=O)c2ccco2)cn1,17.1
6,CC(C)n1cnnc1CN(C)C(=O)c1cccnc1O,18.6
7,c1cnc(-c2nc(CN3CCCC(Cn4cncn4)C3)cs2)nc1 (configuration not stated),15.6
8,COC(=O)CCC(=O)N1CCC2(CN(Cc3ccccc3F)C2)C1,22.4
9,Cc1ccccc1CN1CCC(c2nn(CCN)c3nccnc23)C1 (configuration not stated),43.6
10,COc1ccc(CCN2CC(n3nc(C)cc3C)C2)cc1,-6.61
11,COc1ccc(S(=O)(=O)NCC(N)c2ccccc2)c(C)c1 (configuration not stated),24.8
12,Cc1[nH]c2nc(CNc3ccccc3Cl)nn2c(=O)c1C,-7.83
13,CCNC(=O)c1ccnc(NCC2COc3cc(OC)ccc3C2)c1 (configuration not stated),51.6
14,CN(Cc1ccc(C(=O)Nc2sccc2C#N)cc1)Cc1ccno1,15.9
15,Cc1nccn1C1CCCN(C(=O)COCC2CC2)C1 (configuration not stated),22.9
16,CC(Cn1ccnc1)NC(=O)NCc1ccccn1 (configuration not stated),15.34
17,CN(C)C1(CNc2ncc(Br)cn2)CCOCC1,27.8
18,COc1ccc(CNCC(C)Oc2ccccn2)cc1 (configuration not stated),-30.8
19,CN(C)C(=O)CN1C(=O)CCC12CCN(Cc1cccs1)CC2,9.97
20,CCC(=O)N1CCC(Cc2cnc(Nc3cnccn3)cn2)CC1,16.5
21,CS(=O)(=O)N1CCN(c2ccc(Nc3ccccn3)nn2)CC1,21.5
22,O=C(NC[C@H]1OC[C@@H](NC2CCC(F)(F)CC2)[C@@H]1O)Nc1ccccc1,25.3

row,SMILES,INHIBITION [%]
1,CC(O)Cc1cn(CC2CCN(c3nccc4occc34)CC2)nn1 (configuration not stated),11.8
2,O=C(NCC1(N2CCOCC2)CCSC1)Nc1ccccn1 (configuration not stated),18.6
3,Cc1ncc2c(n1)CN(CC1CCCCO1)CC2 (configuration not stated),3.17
4,Cc1nc(C2CCCN2C(=O)CC2CCCC2)ncc1C(N)=O (configuration not stated),17.1
5,CN(CCc1nc(-c2cccc(Cl)c2)no1)CCn1cccn1,12.6
6,Cc1cnccc1N1CCN(c2nccc(CCC(F)(F)F)n2)CC1,83.2
7,Cn1cccc1C(=O)N1C[C@@H]2C[C@@H](c3nnc(C4CC4)o3)O[C@@H]2C1,43.9
8,CCCNc1ncc(CN2CCC3(CCNC(=O)CC3)CC2)cn1,-41.8
9,Cc1cnccc1CCNC(=O)Nc1cnc(N(C)C)nc1,42.3
10,O=C(c1cccnc1)N1CCC2(CC1)COCCN(c1ncccn1)C2,16.8
11,Cc1ccccc1C(=O)N1CC[C@@H](N(C)C)[C@@H]1Cc1cnn(C)c1,34.6
12,Cn1cnc2c1CCN(Cc1csc(C3CCCC3)n1)C2,-19.9
13,Cc1nonc1CN1CC[C@@](O)(C2CCOCC2)[C@H](C)C1,47.7
14,Fc1ccc(N2CCN(CCCc3cn[nH]c3)CC2)cc1,31.6
15,Cc1cc(S(=O)(=O)NCC[S+](C)[O-])c(F)cc1F (configuration not stated),37.6
16,CN(C)c1ccccc1C(=O)N1CCCC(c2ccc(C(=O)O)cc2)C1 (configuration not stated),18.6
17,OC1CCN(CCCNc2nccc(C3CCCC3)n2)CC1,31.4
18,COc1ccc(OCCc2sc(C3(O)CCCNCC3)nc2C)cc1 (configuration not stated),52.3
19,CCOCC1CN(Cc2cnn(C)c2)Cc2ncn(CC3CC3)c21 (configuration not stated),33
20,c1ccc2c(N3CCCC3Cn3cccn3)ncnc2c1 (configuration not stated),76.9
21,Cc1cc(OCC(N)=O)ccc1NC(=O)C(C)Cc1ccccc1F (configuration not stated),39.6
22,Cc1ccc2c(c1)c(C)cc(=O)n2CCCN,-17

row,SMILES,INHIBITION [%]
1,O=C1CC[C@H]2[C@H](CCN2C(=O)c2ccc[nH]2)N1CCN1CCOCC1,-14.4
2,CNc1cccc(C2CCCN(C(=O)c3cncs3)C2)n1 (configuration not stated),5.56
3,Cn1nc(N2CCCC(C(=O)Nc3nc4ccccc4s3)C2)ccc1=O (configuration not stated),82.2
4,Cc1cc(CN2CCOC(CNc3cccnn3)C2)no1 (configuration not stated),7.12
5,CCC[C@H]1CN(S(C)(=O)=O)C[C@@H]1NC(=O)Cc1ccc(OC)cc1,-26.9
6,O=C(NC1CC1)N1C[C@@H]2CCN(C(=O)c3cscn3)[C@@H]2C1,-1.28
7,O=C(c1ccccc1N1CCOCC1)N1CCCC(n2ccnc2)C1 (configuration not stated),22.1
8,Cc1cc(C)n(CC(=O)Nc2cc(-c3ccncc3)[nH]n2)n1,5.94
9,CC(=O)NC1CCN(C(=O)Nc2cccc(C(F)(F)F)c2)CC1,27.9
10,CCCC(C#N)NC(=O)c1cc(Br)c2c(c1)OCCO2 (configuration not stated),60.5
11,O=C(O)c1nc(SCc2ccccc2)ncc1Br,32.4
12,O=C(NC1CCC1)[C@@H]1C[C@@H]2CCN(CCc3ccccc3)C[C@H]2O1,81.2
13,CC(=O)N1C[C@H]2CC[C@@H](C1)N(S(=O)(=O)c1cc(F)ccc1C)C2,-18.1
14,COCC1(C(=O)N[C@H]2CN(c3noc(C)n3)C[C@@H]2C2CC2)CCC1,2.79
15,O=C(c1cscn1)N1CCc2c(COCC3CC3)cncc2C1,58.4
16,CC(=O)N1CCCC(c2ccc(C(N)=O)cn2)C1 (configuration not stated),40
17,Cc1cccc(N2CCC(N3CCCC4(CNC(=O)O4)C3)CC2)c1C (configuration not stated),63.4
18,Cn1ccc2c(NC(=O)Cn3ncc4c(c3=O)CCCC4)cccc21,74.1
19,Cc1cccc(C(=O)NC(C(=O)NCc2ccc(O)nc2)C(C)C)c1 (configuration not stated),28.7
